Reference: PubChem BioAssay
Active and inactive are the calls of the source. How the calls were made is not given here.

The molecules below were run against Pantothenate synthetase (Mycobacterium tuberculosis (strain ATCC 25618 / H37Rv)) (UniProt P9WIL5) (assay: Recombinant Mtb pantothenate synthetase (PanC) inhibitors, coupled enzyme, confirmatory (AID 375;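 further: 0% = full reaction with vehicle and 100% = no enzyme background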)). Details: coupled enzyme assay; at 10 µM, stronger effect = higher value.
Sequence of Pantothenate synthetase (Mycobacterium tuberculosis (strain ATCC 25618 / H37Rv)) (P9WIL5 whole entry, looked up): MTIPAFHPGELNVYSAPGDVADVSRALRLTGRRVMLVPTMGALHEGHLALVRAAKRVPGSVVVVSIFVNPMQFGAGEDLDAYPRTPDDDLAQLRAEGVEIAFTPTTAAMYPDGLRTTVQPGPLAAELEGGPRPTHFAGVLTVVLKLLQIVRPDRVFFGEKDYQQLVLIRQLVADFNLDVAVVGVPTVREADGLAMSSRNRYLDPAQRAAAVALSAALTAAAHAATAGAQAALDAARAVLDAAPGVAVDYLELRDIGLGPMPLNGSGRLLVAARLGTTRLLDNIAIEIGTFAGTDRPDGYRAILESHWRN

SMILES	inhibition
CCOC(=O)Cc1csc(NC(=O)CSc2nnc(C3CC3)n2C)n1	3% (inactive)
COc1cccc(C(=O)Nc2ncc3c(n2)CC(C)CC3=O)c1 (stereo not given)	5% (inactive)
CCOC(=O)c1sc(N)c(C(=O)OCC)c1COC(=O)C1CC(=O)N(Cc2ccco2)C1 (stereo not given)	6% (inactive)
C=CCNC(=O)CN(c1cccc(Br)c1)S(C)(=O)=O	0% (inactive)
CCOC(=O)CN1CC23C=CC(O2)C(C(=O)NCc2ccc(F)cc2)C3C1=O (stereo not given)	0% (inactive)
CC1(C)CC(=O)C(CC2=C(O)CC(C)(C)CC2=O)=C(O)C1	4% (inactive)
COC(=O)C(C)Oc1ccc2c3c(c(=O)oc2c1)CCCCC3 (stereo not given)	2% (inactive)
O=C(NCc1nc2ccccc2[nH]1)c1ccco1	0% (inactive)
O=C(CN1CCN(c2ccccn2)CC1)N1c2ccccc2CCc2ccccc21	0% (inactive)
Cc1nc(N2CCc3ccccc32)[nH]c(=O)c1CCC(C)C	0% (inactive)
C=CCn1c(SCC(=O)NCCCC)nc2scc(-c3ccco3)c2c1=O	0% (inactive)
CC(NC(=O)C1CC1)C(c1cccs1)N1CCN(c2ccccc2)CC1 (stereo not given)	0% (inactive)
CC1CN=C(N(C(=O)Nc2ccccc2)c2ccc(S(=O)(=O)N3CCOCC3)cc2)S1 (stereo not given)	0% (inactive)
CCOC(=O)C1=C(CC)Nc2ccccc2N=C1NC(=O)Nc1ccccc1OC	2% (inactive)
CCOC(=O)c1ccc(N2Cc3cc(C)c(C)cc3C2)cc1O	2% (inactive)
COc1ccccc1S(=O)(=O)Cc1ccc(C(=O)N2CCN(c3ccccn3)CC2)o1	0% (inactive)
Clc1ccccc1OCCCCn1ccnc1	0% (inactive)
O=C(NC1(C(F)(F)F)NC(=O)N(Cc2ccco2)C1=O)c1cccnc1 (stereo not given)	11% (inactive)
O=C(O)c1ccccc1S	0% (inactive)
COC(=O)c1ccc(C(=O)OC)c(NC(=O)Nc2ccc3c(c2)OCO3)c1	0% (inactive)

SMILES	inhibition
C(#Cc1ccccc1)Cn1nnc2ccccc21	0% (inactive)
Cc1cccc(NC(=O)CCn2ccnc2C)c1	0% (inactive)
COc1ccc(CCN2C(=O)CC(N3CCN(S(=O)(=O)c4ccccc4)CC3)C2=O)cc1 (stereo not given)	0% (inactive)
CCN(CC)CCN1C(=O)C(O)=C(C(=O)c2cccs2)C1c1ccc(C)o1 (stereo not given)	0% (inactive)
Nc1c(C(=O)NCc2ccco2)nnn1Cc1ccccc1	2% (inactive)
CC(=O)c1cccc(NC(=O)NCc2ccccn2)c1	2% (inactive)
CC(C)C1C2=C(CC(C)(C)CC2=O)ON1c1ccccc1 (stereo not given)	1% (inactive)
Cc1sc2nc(SCc3nc4ccccc4[nH]3)n(Cc3ccco3)c(=O)c2c1C	2% (inactive)
Cc1cc(NC(=O)c2ccc3nc(-c4ccccc4)c(-c4ccccc4)nc3c2)no1	0% (inactive)
Cc1ccc(-c2nnc(SC(C)C#N)n2N)cc1 (stereo not given)	3% (inactive)
Cc1cc(C)c(NC(=O)C2CCCN2CCO)c(C)c1 (stereo not given)	0% (inactive)
O=C(CSc1nnc(-c2ccco2)c(-c2ccco2)n1)Nc1ccccc1	2% (inactive)
Cn1c(=O)n(C)c2cc(NC(=O)C(F)(F)F)ccc21	0% (inactive)
CNCCCN1c2ccccc2CCc2ccccc21	0% (inactive)
CCOC(=O)Cc1csc(NC(=O)CN(C)S(=O)(=O)c2ccc3c(c2)CCC(=O)N3)n1	0% (inactive)
c1cncc(-c2nnc3n2N=C(c2cccs2)CS3)c1	6% (inactive)
CSc1nc(=NC(C)=O)ss1	0% (inactive)
c1ccc(CNc2ccc3c(c2)ncn3C2CCCCC2)nc1	0% (inactive)
CCCCOC(=O)C1=C(C)Nc2ncnn2C1c1cccc(OC)c1OC (stereo not given)	8% (inactive)
CCCC(=O)Nc1nnc(CC(=O)OCC)s1	3% (inactive)
